Our source for the Potency and activation values is PubChem BioAssay (NCATS).

SMILES strings stand for the structures. Inconclusive results are not listed. A number with no mark means an inactive call. The source made the active and inactive calls. Calls come from the whole dose curve; as a rule, active = well fitted curve in the direction sought with a large enough effect; inconclusive = small, poorly fitted or top-dose-only effect, or another doubt; inactive = no such curve, though single readings can be large; an effect the other way counts as inactive or inconclusive.

Test [1] concerns the target Rap guanine nucleotide exchange factor 3 (Homo sapiens) (UniProt O95398). The experiment in a line: Confirmatory qHTS for agonist of cAMP-regulated guanine nucleotide exchange factor 3 (EPAC1) (AID 1645881).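 Note: EPAC1 catalysed release of BODIPY-GDP from Rap1B seen as fluorescence loss; 100% = effect of cAMP agonist control; nearly all actives have a fitted effect of over 75% in size.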
Test [2] has as its target Rap guanine nucleotide exchange factor 4 (Homo sapiens) (UniProt Q8WZA2). The experiment in a line: Confirmatory qHTS for agonist of cAMP-regulated guanine nucleotide exchange factor 4 (EPAC2) (AID 1645884).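 Note: nucleotide exchange releases bodipy-GDP from Rap1 and this lowers its fluorescence; % is set by controls: 0 for no effect and ±100 for the full control effect; nearly all actives have a fitted effect of over 65% in size.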
The target is the same in test [3]. The experiment in a line: Confirmatory qHTS for antagonist of cAMP-regulated guanine nucleotide exchange factor 4 (EPAC2) (AID 1645885). Note: nearly all actives have a fitted effect of over 25% in size. Note: potency is the fitted concentration of half-maximal effect.
Test [4] concerns the target Rap guanine nucleotide exchange factor 3 (Homo sapiens) (UniProt O95398). The experiment in a line: Counterscreen qHTS for agonist of cAMP-regulated guanine nucleotide exchange factor 3 (EPAC1) (AID 1645889). Note: % of control where 0% means no effect; nearly all actives have a fitted effect of over 40% in size. The method in brief: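 Rap1B–BODIPY-GDP (250 nM) with 50 uM GDP; compounds pin-transferred to 9.74 nM–152 uM final (activator) or from 7.32 nM upwards (inhibitor). Fluorescence Ex/Em 480/540 nm read at 5 and 30 min, then after adding cAMP or buffer, at room temperature.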

Sequence of Rap guanine nucleotide exchange factor 4 (Homo sapiens) (Q8WZA2 whole entry, looked up): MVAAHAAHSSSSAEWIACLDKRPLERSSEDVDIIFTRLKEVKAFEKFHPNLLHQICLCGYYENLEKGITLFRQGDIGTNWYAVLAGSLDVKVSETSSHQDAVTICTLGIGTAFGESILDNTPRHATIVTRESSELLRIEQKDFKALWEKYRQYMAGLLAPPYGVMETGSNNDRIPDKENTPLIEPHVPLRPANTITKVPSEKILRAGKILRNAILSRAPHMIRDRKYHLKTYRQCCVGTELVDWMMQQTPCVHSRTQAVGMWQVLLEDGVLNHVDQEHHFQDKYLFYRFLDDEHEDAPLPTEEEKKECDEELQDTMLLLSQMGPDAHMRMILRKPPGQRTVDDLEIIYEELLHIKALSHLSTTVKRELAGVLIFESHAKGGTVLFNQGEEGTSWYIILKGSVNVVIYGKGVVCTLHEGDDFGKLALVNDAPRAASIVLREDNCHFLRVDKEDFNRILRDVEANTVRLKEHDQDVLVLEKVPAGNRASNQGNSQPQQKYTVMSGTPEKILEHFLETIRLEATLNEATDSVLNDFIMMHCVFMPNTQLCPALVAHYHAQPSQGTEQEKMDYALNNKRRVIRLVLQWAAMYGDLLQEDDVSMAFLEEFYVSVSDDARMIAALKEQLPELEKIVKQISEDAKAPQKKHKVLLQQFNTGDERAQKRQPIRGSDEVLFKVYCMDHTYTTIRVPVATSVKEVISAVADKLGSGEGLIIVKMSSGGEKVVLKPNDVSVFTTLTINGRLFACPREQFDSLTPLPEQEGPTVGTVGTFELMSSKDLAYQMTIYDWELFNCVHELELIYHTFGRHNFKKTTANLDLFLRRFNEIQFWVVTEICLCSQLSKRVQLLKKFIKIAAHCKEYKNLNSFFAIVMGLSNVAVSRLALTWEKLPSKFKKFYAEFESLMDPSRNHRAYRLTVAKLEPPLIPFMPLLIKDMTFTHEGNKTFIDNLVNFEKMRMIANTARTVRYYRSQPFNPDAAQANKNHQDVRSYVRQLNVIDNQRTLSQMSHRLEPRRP
Sequence of Rap guanine nucleotide exchange factor 3 (Homo sapiens) (O95398 whole entry, looked up): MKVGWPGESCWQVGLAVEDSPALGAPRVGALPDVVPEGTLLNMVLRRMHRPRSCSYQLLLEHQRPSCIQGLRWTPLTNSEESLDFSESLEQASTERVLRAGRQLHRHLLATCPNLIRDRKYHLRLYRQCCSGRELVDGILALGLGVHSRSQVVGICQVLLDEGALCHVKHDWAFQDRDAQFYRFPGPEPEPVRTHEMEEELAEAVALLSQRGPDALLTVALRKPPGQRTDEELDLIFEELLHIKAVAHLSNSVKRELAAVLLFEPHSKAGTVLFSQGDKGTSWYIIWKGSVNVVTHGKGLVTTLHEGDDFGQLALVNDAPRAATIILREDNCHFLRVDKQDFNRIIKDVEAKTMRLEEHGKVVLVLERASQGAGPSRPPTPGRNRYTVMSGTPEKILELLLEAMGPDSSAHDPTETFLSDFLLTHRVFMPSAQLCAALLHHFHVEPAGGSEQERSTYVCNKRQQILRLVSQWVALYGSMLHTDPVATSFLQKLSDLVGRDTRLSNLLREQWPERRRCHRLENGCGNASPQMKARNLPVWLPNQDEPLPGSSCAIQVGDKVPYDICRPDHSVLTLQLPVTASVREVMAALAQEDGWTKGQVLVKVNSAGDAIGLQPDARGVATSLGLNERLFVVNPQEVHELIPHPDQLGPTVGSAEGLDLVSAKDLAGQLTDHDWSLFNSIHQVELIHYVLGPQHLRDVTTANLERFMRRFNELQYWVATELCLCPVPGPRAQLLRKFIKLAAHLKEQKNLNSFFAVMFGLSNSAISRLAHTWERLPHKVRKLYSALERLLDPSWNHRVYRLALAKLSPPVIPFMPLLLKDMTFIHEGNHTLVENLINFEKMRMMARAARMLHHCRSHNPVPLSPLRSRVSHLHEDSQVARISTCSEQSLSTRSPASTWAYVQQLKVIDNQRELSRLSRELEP

In the case of `Cc1occc1C(=O)N/N=C/C1=C(N2CCOCC2)C(=C/c2ccc(Cl)cc2Cl)/CC1`, the Potency entry in test [1], in test [2], in test [3] and in test [4] was “inactive” each time.

Turning to `CCC/C=C/c1ccc(CN2C(CC(C)C)C(=O)N(Cc3cn(Cc4ccco4)nn3)CCS2(=O)=O)cc1` (centres undefined), the Potency entry in test [1], in test [2], in test [3] and in test [4] was “inactive” throughout.

As for `O=C(Nc1ccccc1N1CCCCC1)c1cnccn1`, the Potency result in test [1] and in test [3] was “inactive” each time. Further, the activation in test [2] is 0% [at 17.1 µM, percent relative to cAMP agonist control]; in test [4] it was 21.6% [at 30.8 µM].

Turning to `COCc1nc2ccccc2n1Cc1ccc(C(C)(C)C)cc1`, the Potency entry in test [1], in test [2], in test [3] and in test [4] was “inactive” each time.

Consider `CCOC(=O)c1nc(C)nc(Sc2n[nH]c(-c3cc(Cl)cc(Cl)c3)n2)c1C`, for which the Potency entry in test [1] and in test [3] was “inactive” throughout. The activation was 2.66% [at 17.1 µM, percent relative to cAMP agonist control] in test [2] and 19.4% [at 30.8 µM] in test [4].

Regarding `CC1(C(=O)NS(=O)(=O)c2ccc3ccccc3c2)CCN1C(=O)Cc1ccc(-c2ccccc2)cc1` (centres undefined), the Potency entry in test [1] and in test [3] was “inactive” in each case. The activation in test [2] is 1.72% [at 17.1 µM, percent relative to cAMP agonist control]; in test [4] it was 21.8% [at 30.8 µM].

Consider `CCCn1c(/C=C/c2ccco2)nc2ccccc21`, for which the Potency entry in test [1] and in test [3] was “inactive” in each case. Besides, the activation was -2.96% [at 17.1 µM, percent relative to cAMP agonist control] in test [2] and 26.1% [at 30.8 µM] in test [4].

For `CCOC(=O)C(C(C)C)C(N)Cc1ccc(F)cc1` (centres undefined), the Potency entry in test [1], in test [2], in test [3] and in test [4] was “inactive” throughout.

For `CCCCC[C@H](C)N1C[C@@H](COCc2ccccc2)Oc2cc(N3CC[C@H](O)C3)ccc2S1(=O)=O`, the Potency result in test [1], in test [2] and in test [4] was “inactive” each time. The Potency in test [3] was 19 µM (active).

With `CCCC(=O)NC(c1ccc(C)cc1)c1ccc2cccnc2c1O` (centres undefined), the Potency result in test [1] and in test [3] was “inactive” each time. Besides, the activation in test [2] was 0% [at 17.1 µM, percent relative to cAMP agonist control]; in test [4], 7.43% [at 30.8 µM].

Take `Cc1ccc(-c2ccc(CCC(=O)O)n2-c2ccc(C(C)C)cc2)cc1`: the Potency entry in test [1], in test [2], in test [3] and in test [4] was “inactive” in each case.

As for `COC(=O)c1ccccc1NC(=S)NC(=O)c1ccc(C)cc1`, the Potency entry in test [1] and in test [3] was “inactive” each time. Further, the activation was 2.96% [at 17.1 µM, percent relative to cAMP agonist control] in test [2] and 7.2% [at 30.8 µM] in test [4].

`CCC(C)(C)c1ccc(OCC(=O)N(C)C)c(C(C)(C)CC)c1`: the Potency entry in test [1], in test [2] and in test [4] was “inactive” in each case. The Potency in test [3] is 67.5 µM (active).

For `CCO[C@H]1OC(C(=O)NCc2ccccc2)=C[C@@H](c2ccc(C(F)(F)F)cc2)[C@@H]1CCCO`, the Potency result in test [1], in test [2], in test [3] and in test [4] was “inactive” each time.

Take `COCOCCn1cc(CN2CCS(=O)(=O)N(Cc3ccc(-c4ccc(OC)cc4)cc3)C(CC(C)C)C2=O)nn1` (centres undefined): the Potency result in test [1], in test [2], in test [3] and in test [4] was “inactive” throughout.

Take `CCCN(CCC)C(=O)Cn1c(=O)c2sccc2n2c(=S)sc(-c3ccccc3)c12`: the Potency result in test [1] and in test [3] was “inactive” throughout. Also, the activation in test [2] is 2.59% [at 17.1 µM, percent relative to cAMP agonist control]; in test [4], -0.211% [at 30.8 µM].

Consider `COc1cccc(C(=O)/C=C/c2ccc(OCC#N)c(OC)c2)c1`, for which the Potency result in test [1] and in test [3] was “inactive” in each case. Moreover, the activation in test [2] is 0% [at 17.1 µM, percent relative to cAMP agonist control]; in test [4], 12.6% [at 30.8 µM].

Turning to `C/C(=N\NC(=O)c1ccc(N/N=C(\C)c2ccc(O)cc2)cc1)c1ccc(O)cc1`, the Potency entry in test [1] and in test [3] was “inactive” in each case. Moreover, the activation was 15.6% [at 17.1 µM, percent relative to cAMP agonist control] in test [2] and 11.7% [at 30.8 µM] in test [4].

For the molecule `O=C(Nc1ccc(Cl)cc1)Nc1ccccc1NS(=O)(=O)c1cccs1`, the Potency result in test [1] and in test [3] was “inactive” each time. The activation in test [2] is 7.96% [at 17.1 µM, percent relative to cAMP agonist control]; in test [4], 27.1% [at 30.8 µM].

Take `Cc1cccc(N2C(=O)C(O)=C(C(=O)c3cccs3)C2c2cccc(Oc3ccccc3)c2)n1` (centres undefined): the Potency entry in test [1], in test [2], in test [3] and in test [4] was “inactive” in each case.

On to `Cc1ccc(NS(=O)(=O)c2ccc(C(=O)N3CC(C)CC(C)C3)cc2)cc1` (centres undefined), for which the Potency entry in test [1], in test [2], in test [3] and in test [4] was “inactive” each time.

Consider `O=c1cc(-c2c(O)c3ccccc3n(Cc3ccccc3)c2=O)[nH][nH]1`, for which the Potency result in test [1], in test [2], in test [3] and in test [4] was “inactive” in each case.

In the case of `COc1ccc2sc(-c3ccc(SC)cc3)c(C#CC(C)(C)O)c2c1`, the Potency result in test [1], in test [2], in test [3] and in test [4] was “inactive” throughout.

As for `CCn1cc(CN2CCc3c([nH]c4ccccc34)C2c2cccc(OC)c2)c(C)n1` (centres undefined), the Potency entry in test [1] and in test [3] was “inactive” throughout. The activation is -1.07% [at 17.1 µM, percent relative to cAMP agonist control] in test [2] and 8.44% [at 30.8 µM] in test [4].

As to `CC1(C)CC(CCN(Cc2ccccc2)C(=O)c2ccco2)(c2ccccc2)CCO1` (centres undefined), the Potency entry in test [1], in test [2], in test [3] and in test [4] was “inactive” each time.

As to `COCOCCn1cc(CN2CCS(=O)(=O)N(Cc3ccc(-c4ccc(F)cc4)cc3)C(CC(C)C)C2=O)nn1` (centres undefined), the Potency entry in test [1], in test [2] and in test [4] was “inactive” each time. In addition, the Potency in test [3] was 8.49 µM (active).
